Test results as given in PubChem BioAssay (Tox21).
Inconclusive results are not listed. A call without a number means that no potency is given here. The source made the active and inactive calls. Calls come from the whole dose curve.

assay: qHTS assay for small molecule agonists of the antioxidant response element (ARE) signaling pathway - cell viability counter screen (AID 743203); conditions: ARE-bla HepG2 viability, CellTiter-Glo luminescence, 16 h; series mostly up to 73.3 µM; note: nearly all actives have a fitted effect of over 55% in size
Text: National Center for Advancing Translational Sciences [NCATS]
NIH Chemical Genomics Center [NCGC]
U.S. Environmental Protection Agency [EPA]
National Institutes of Environmental Health Sciences [NIEHS]
National Toxicology Program [NTP]
U.S. Food and Drug Administration [FDA]
Oxidative stress has been implicated in the pathogenesis of a variety of diseases ranging from cancer to neurodegeneration. The antioxidant response element (ARE) signaling pathway plays an important role in the amelioration of oxidative stress. The CellSensor ARE-bla HepG2 cell line (Invitrogen) can be used for analyzing the Nrf2/antioxidant response signaling pathway. Nrf2 (NF-E2-related factor 2) and Nrf1 are transcription factors that bind to AREs and activate these genes. The CellSensor ARE-bla Hep G2 cell line contains a beta-lactamase reporter gene under control of the Antioxidant Response Element (ARE) stably integrated into HepG2 cells. The activation of the report gene under culture conditions can be detected by fluorescence intensity. This cell line has been used to screen the Tox21 10K compound library to identify agonists that induce oxidative stress. The cytotoxicity of the Tox21 compound library against the ARE-bla cell line was tested in parallel by measuring the cell viability using CellTiter-Glo assay (Promega, Madison, WI) in the same wells.
Tox21 Assay Protocol Summary:
ARE-bla HepG2 cells were dispensed at 2,000 cells/5 ul/well in 1536-well white wall/solid bottom plates using a Multidrop Combi (ThermoFisher Scientific, Waltham, MA) dispenser. After the assay plates were incubated at 37C/5% CO2 for 5 hrs, 23 nL of compounds dissolved in DMSO, positive controls or DMSO only was transferred to the assay plate by a pintool work station (Kalypsys, San Diego, CA). The plates were incubated at 37C/5% CO2 for 16 hrs, followed by addition of 4 ul/well of CellTiter-Glo reagent into the assay plates using a Flying Reagent Dispenser (Aurora Discovery, San Diego, CA). After 30 min incubation at room temperature, the luminescence intensity in the assay plates was measured using a ViewLux (PerkinElmer, Shelton, CT) plate reader.
Potency is the fitted concentration of half-maximal effect.

| Structure (SMILES) | Potency |
| --- | --- |
| OCCOCCOCCOCCO | inactive |
| Oc1c(Cl)cc(Cl)c(Cl)c1Cl | inactive |
| O=C1O[C@H](CO)[C@@H](O)[C@H](O)[C@H]1O | inactive |
| CCCCCCC(C)(C)S | inactive |
| CCCCCCOC(C)=O | inactive |
| CC1(C)O[C@@H]2C[C@H]3[C@@H]4C[C@H](F)C5=CC(=O)CC[C@]5(C)[C@H]4[C@@H](O)C[C@]3(C)[C@]2(C(=O)CO)O1 | inactive |
| CCCCC(CC)COC(=O)/C=C\C(=O)OCC(CC)CCCC (stereo not given) | inactive |
| CCCCC(CC)COC(C)=O (stereo not given) | inactive |
| Oc1ccc2ccccc2c1 | inactive |
| C=C(C)C(=O)OCCCCCC | inactive |
| CC[Si](OC(C)=O)(OC(C)=O)OC(C)=O | inactive |
| Cc1cc(O)cc(C)c1Cl | inactive |
| O=Nc1ccc(O)cc1 | inactive |
| CC(C)(C)C(=O)C1C(=O)c2ccccc2C1=O | inactive |
| C=CC(=O)OCCCCCCCC(C)C | inactive |
| C=C1CC[C@H](O)CC1=C/C=C1\CCC[C@]2(C)[C@@H]([C@H](C)/C=C/[C@H](C)C(C)C)CC[C@@H]12 | inactive |
| Cc1cc(O)c2c(c1)C(=O)c1cc(O)cc(O)c1C2=O | 23.8 µM (active) |
| COCC(C)O (stereo not given) | inactive |
| CC#C[C@]1(O)CC[C@H]2[C@@H]3CCC4=CC(=O)CCC4=C3[C@@H](c3ccc(N(C)C)cc3)C[C@@]21C | inactive |
| OC1CCCC1 | inactive |

| Structure (SMILES) | Potency |
| --- | --- |
| Cn1c([N+](=O)[O-])cnc1COC(N)=O | inactive |
| Clc1ccc(Cl)c(Cl)c1Cl | inactive |
| COC(=O)c1ccc(C(=O)OC)cc1 | inactive |
| CCCCC/C=C\C/C=C\CCCCCCCC(=O)OC | inactive |
| O=[N+]([O-])c1cc(N(CCO)CCO)ccc1NCCO | inactive |
| O=C(c1ccc(O)cc1)c1ccc(O)cc1O | inactive |
| CCCCCC/C=C/CCCCCCCC(=O)O | inactive |
| CN(CCOc1ccc(CC2SC(=O)NC2=O)cc1)c1ccccn1 (stereo not given) | inactive |
| CS(=O)(=O)Nc1ccc([N+](=O)[O-])cc1Oc1ccccc1 | inactive |
| CS(=O)(=O)c1ccc([C@@H](O)[C@@H](CO)NC(=O)C(Cl)Cl)cc1 | inactive |
| OCC#CCO | inactive |
| CCCCNC(N)=O | inactive |
| CC1=C(CC(=O)O)c2cc(F)ccc2/C1=C\c1ccc(S(C)=O)cc1 (stereo not given) | inactive |
| NC(=O)NNc1ccccc1 | inactive |
| CC1=CC[C@H]2C[C@@H]1C2(C)C | inactive |
| OC[C@@H](O)[C@@H](O)[C@H](O)[C@@H](O)CO | inactive |
| Cc1cc(=O)[nH]c(C(C)C)n1 | inactive |
| Cc1cc(NS(=O)(=O)c2ccc(N)cc2)no1 | inactive |
| C=C(C)C(=O)OCC(CC)(COC(=O)C(=C)C)COC(=O)C(=C)C | inactive |
| O=C(Oc1ccccc1)c1ccc(O)cc1 | inactive |
